PvdQ inh: blocks Pseudomonas aeruginosa PvdQ acylase activity | 340,000 compounds, 0.063% hits | purified PvdQ acylase, fluorescence plate reader | AID 488965 | inhibition, % at 10 µM; in the data active = inhibition above about 30%, passing the limit was not always enough; inconclusive = no clear call, values can overlap the other calls;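 also: 0% = vehicle neutral wells and 100% = reference inhibitor wells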
Vif imaging: blocks HIV Vif function; AID 602346; HEK293T cells, Vif self-association by quenched fluorescence, imaging, 24 h; inhibition, % at 7.49 µM; 340,000 compounds, 0.35% hits; in the data active = inhibition above about 50%, passing the limit was not always enough; inconclusive = no clear call, values can overlap the other calls; inactive = below about 31%
MITF TRPM1 HTS: activators of MITF-driven TRPM1 promoter activity in SK-MEL-5 cells; AID 588334; 300,000 compounds, 0.75% hits; SK-MEL-5 TRPM1-promoter luciferase, 24 h; % of positive control, neutral wells = 0; activation, % at 12.5 µM;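 active = mean activation of at least 80% with every replicate also reaching 80%; inconclusive = mean reaches 80% but some replicate falls short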;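 also: 0% = neutral control wells and 100% = parthenolide positive control wells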
Wnt bcat act: activators of Wnt/beta-catenin signaling | AID 743398 | activation, % at 9.35 µM | 300,000 compounds, 1.2% hits | Wnt/beta-catenin reporter cell assay, activator, plate reader; in the data active = activation above about 30%, passing the limit was not always enough; inconclusive = no clear call, values can overlap the other calls;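 also: 0% = neutral control wells and 100% = positive control wells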
esBAF inh: SWI/SNF esBAF complex inhibition | mouse ES cells, Bmi1-luciferase knock-in reporter, 24 h; 100% = twice the neutral-well signal | reporter increase, % at 12.5 µM | 350,000 compounds, 2% hits | AID 602393; in the data active = activation above about 40%; inconclusive = no clear call, values can overlap the other calls;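 also: 0% = median of the plate's neutral control wells and 100% = double that signal; a rise in the Bmi1 reporter signal indicates esBAF inhibition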
N-glyco inh: N-linked glycosylation inhibition. D54 ERlucT glycosylation luciferase reporter, 24 h; percent of 100 nM tunicamycin response. 360,000 compounds, 0.23% hits. AID 588692. reporter increase, % at 12.5 µM;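 active = mean luciferase reporter signal, scaled so untreated is 0 and the glycosylation-blocking control 100, at or above a set limit in every replicate; inconclusive = mean reaches the limit but not every replicate does; inactive = mean below the limit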;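 also: luciferase carries N-glycosylation sites so blocking glycosylation raises the light; 0% = median of neutral control wells and 100% = median of 100 nM tunicamycin wells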
* = called active by the depositor; u = inconclusive; x = no result given. Most compounds without a hit are left out; they make up all but 2.9% or so of the library.

SMILES	PvdQ inh	Vif imaging	MITF TRPM1 HTS	Wnt bcat act	esBAF inh	N-glyco inh
CC(=O)Nc1cccc(-c2ccnc3c2CC(C)(C(=O)Nc2cccc(C(C)=O)c2)O3)c1 (stereo not drawn)	x	-11	x	-3	-3	30*
COc1ccc(NC(=O)Nc2ccc3c(c2)CC(=O)N([C@@H](C)CO)C[C@H](C)[C@@H](CN(C)C(=O)Nc2ccc4c(c2)OCO4)O3)cc1	x	x	x	x	-4	x
Cc1ccc(C(=O)Cn2nnc3ccccc32)cc1	-16	-25	73	x	63*	-5
CCOC(=O)c1c(C)oc2c1C(=O)c1ccccc1C2=O	-3	-1	-95	1	49*	-20
CCOc1ccc(CC(=O)NNC(=O)NC2CCCCC2)cc1	-10	-5	-10	-1	x	-1
Cc1ccc(Sc2c([N+](=O)[O-])c(=O)n(C)c3ccccc23)cc1	9	1	x	32*	-1	17
COc1ccc(-c2ccc3c(c2)O[C@@H](CN(C)C)[C@H](C)CN([C@@H](C)CO)S3(=O)=O)cc1	x	x	x	x	-4	x
O=C1CC(N(O)c2ccccc2)C(=O)N1c1ccc(Cl)c(Cl)c1 (stereo not drawn)	-16	-2	x	-1	x	10
C[C@H](CO)N1C[C@H](C)[C@H](CN(C)S(C)(=O)=O)Oc2ncc(-c3ccccc3)cc2C1=O	x	x	x	x	-3	x
Nc1nnnn1/N=C/C(Br)=C/c1ccccc1	-11	9	-83	-20	53*	-3
C[C@@H]1CCCCO[C@H](CN(C)C(=O)NC2CCCCC2)[C@H](C)CN([C@H](C)CO)C(=O)c2cc(NC(=O)NC3CCCCC3)ccc2O1	x	x	x	x	4	x
Nc1ccc(-c2cc(NC=O)c3ncc(-c4cccc(C(F)(F)F)c4)n3c2)cn1	x	33	x	-1	-2	29*
CCCCCCc1nc2ccccc2c(=O)n1N	2	1	17	2	24	-2
COc1ccc(S(=O)(=O)N(C)C[C@@H]2Oc3ccc(NS(=O)(=O)c4ccc(Cl)cc4)cc3C(=O)N([C@@H](C)CO)C[C@H]2C)cc1	x	x	x	x	-1	x
O=C(NCCc1ccccc1)c1cccc(NC(=O)C2CC2)c1	9	-1	61	0	52*	-2
Cc1ccc(-c2ccc3c(c2)O[C@@H](CN(C)C)[C@@H](C)CN([C@@H](C)CO)S3(=O)=O)cc1	x	x	x	x	-7	x
CN1C(=O)c2cc(NC(=O)c3ccc(F)c(F)c3)ccc2OC[C@H]2O[C@@H](CC(=O)N[C@@H]3CCN(Cc4ccccc4)C3)CC[C@@H]21	x	x	x	x	0	x
Fc1ccc(-c2cnc(-c3cccs3)o2)cc1	1	1	54	34*	-12	-3
COc1ccc(S(=O)(=O)Nc2ccc3c(c2)C(=O)N([C@@H](C)CO)C[C@H](C)[C@@H](CN(C)C(=O)c2ccncc2)OCCCC[C@H](C)O3)cc1	x	x	x	x	-9	x
Cc1ccc(S(=O)(=O)N(C)C[C@@H]2Oc3ccc(NS(=O)(=O)c4cccs4)cc3C(=O)N([C@H](C)CO)C[C@H]2C)cc1	x	x	x	x	1	x
O=C(COC(=O)Cn1cnc2ccccc21)Nc1ccc(Br)cc1	x	x	x	0	-8	-6
COc1ccccc1NC(=O)c1oc2ccc(C)cc2c1C	-4	3	x	5	48*	-1
C[C@@H]1CN([C@@H](C)CO)C(=O)c2cc(/C=C/c3ccccc3)cnc2O[C@@H]1CN(C)C(=O)c1cnccn1	x	x	x	x	-2	x
CN(C)C(=O)c1ccc(-c2ccc3c(c2)[C@H]2[C@H](CCN2C(=O)C2CCOCC2)[C@@H](CO)N3C)cc1	x	x	x	x	3	x
O=C(CCC1CCCCC1)Nc1ccccc1O	-4	-6	95*	25	42*	-2
SMILES	PvdQ inh	Vif imaging	MITF TRPM1 HTS	Wnt bcat act	esBAF inh	N-glyco inh
COC(=O)c1c(-c2ccc(F)cc2)csc1NC(=O)c1ccco1	-8	1	118*	x	x	1
O=C(COc1ccc(Br)cc1Br)NC(=O)NC1CCCC1	-10	-2	104*	12	x	-2
Cc1ccc(NCCC(=O)c2cccs2)cc1C	10	0	106*	-1	68*	-11
C[C@H](O)C#Cc1cnc2c(c1)C(=O)N([C@H](C)CO)C[C@H](C)[C@H](CN(C)CC1CC1)O2	x	x	x	x	-5	x
CCNC(=O)[C@H]1[C@H](CO)[C@H]2Cn3c(ccc(-c4ccncc4)c3=O)[C@@H]1N2Cc1ccccc1	x	x	x	x	4	x
O=c1cc(-c2ccccc2)oc2cc(O)cc(O)c12	1	-5	100*	6	7	-1
CC1CCN(C(=O)COC(=O)c2ccc3c(c2)OCO3)CC1	-6	10	67	20	48*	-6
C[C@@H]1CN([C@H](C)CO)C(=O)c2cccc(NC(=O)C3CCCCC3)c2O[C@@H]1CN(C)Cc1ccc2c(c1)OCO2	x	x	x	x	-2	x
N#C/C(=C\c1ccc[nH]1)C(=O)Nc1ccccc1F	4	8	19	33*	71*	-2
O=S(=O)(Nc1cccc(-c2ccc(N3CCCCCC3)nn2)c1)c1ccc(C(F)(F)F)cc1	-7	1	51	-1	56*	0
CC(=O)N1Cc2ccccc2CC1C(=O)N1CCN(c2ccccc2)CC1 (stereo not drawn)	-7	13	-5	-2	0	0
O=C(Nc1ccccn1)c1ccc(S(=O)(=O)N2CCCCC2)cc1	-8	0	91*	23	40	-3
O=C(C[C@@H]1C=C[C@H](NC(=O)C2CCOCC2)[C@H](CO)O1)NCC1CCCCC1	x	x	x	x	0	x
COCOc1ccc(-c2cc(=O)c3c(O)cc(OCOC)cc3o2)cc1	-12	-4	x	15	88*	11
COc1cc2ccccc2cc1C(=O)Nc1ccc(Cl)cn1	10	84*	47	10	67*	0
O=C(C[C@H]1CC[C@H]2[C@@H](COC[C@H](O)CN2C(=O)Nc2ccc(Cl)c(Cl)c2)O1)NCc1ccc(F)cc1	x	x	x	x	-2	x
Cc1cc(C)cc(N=Cc2c(O)c3ccccc3oc2=O)c1	-2	13	-12	-1	x	1
N#C[C@H]1[C@@H](c2ccccc2)[C@@H](CO)N1S(=O)(=O)c1ccc(-c2ccccc2)cc1	x	x	x	x	1	x
O=C(Nc1nc2c(F)cc(F)cc2s1)c1ccc([N+](=O)[O-])o1	0	-10	x	3	57*	9
C[C@@H]1CCCCO[C@H](CN(C)S(=O)(=O)c2ccccc2)[C@@H](C)CN([C@H](C)CO)C(=O)c2cc(N(C)C)ccc2O1	x	x	x	x	0	x
S=C(NCc1ccc2c(c1)OCO2)Nc1ccc2nsnc2c1	41*	0	32	-4	56*	3
O=C(Nc1ccccc1N1CCOCC1)c1ccc2ccccc2n1	-1	-3	x	40*	59*	3
O=C(OC1CCCCC1)c1ccc(NC(=O)C2CCCCC2)cc1	-8	-2	14	x	x	-2
O=C(Cc1ccccc1)N/N=C/C=C/c1ccccc1[N+](=O)[O-]	x	-7	x	35*	x	-2
CC(C)[C@H](C)NC(=O)N(C)C[C@H]1OCc2ccccc2-c2c(n(C)c3ccccc23)C(=O)N([C@H](C)CO)C[C@H]1C	x	x	x	x	6	x
Cc1ccccc1-c1ccc([C@H]2[C@@H](CO)N3CCCCN(C(=O)NC4CCCC4)C[C@H]23)cc1	x	x	x	x	-4	x
COc1ccc(OC)c(NC(=O)c2ccc(Cl)cc2)c1	20	1	-17	-2	-6	-1
COc1ccc(OC)c(S(=O)(=O)Nc2ccc(-c3ccc4nnc(C)n4n3)cc2)c1	-2	40	-27	3	x	18
C[C@@H]1CCCCO[C@H](CN(C)C(=O)NC2CCCCC2)[C@@H](C)CN([C@H](C)CO)C(=O)c2cc(NC(=O)Nc3cccc4ccccc34)ccc2O1	x	x	x	x	-1	x

Bioassay records: PubChem BioAssay, Broad Institute
